Hits are enriched below; roughly 19% of the tested compounds scored in any of these assays.
TDP1 cell CPT: DT40-hTDP1 cell growth loss with CPT; chicken DT40 Tdp1-/-;hTDP1 cells + 20 nM CPT, ATP luminescence, 48 h; Potency, µM (doses to about 46.2 µM), actives largely listed as inhibitors; actives 12% (n = 420,000); AID 686979; further: nearly all actives have a fitted effect of over 55% in size
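Cell growth measured by CellTiter-Glo luminescence after a minimum 48 h, 37 C compound exposure with 20 nM CPT in Tdp1-knockout DT40 cells stably expressing hTDP1, seeded 400/well; qHTS titration format.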
HT1080-NT tox: kills 2HG-producing HT-1080-NT fibrosarcoma cells; actives 1.6% (n = 360,000); Potency, µM (top dose mostly 46.1 µM), usual class: cytotoxic; HT-1080-NT fibrosarcoma viability, CellTiter-Glo ATP luminescence, 48 h; AID 686970;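 further: NT is the 2HG producing partner of a matched IDH1 knockdown line; nearly all actives have a fitted effect of over 55% in size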
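Compounds were tested in concentration-response format on HT-1080-NT cells for 48 hours at 37 degrees C. Cell viability came from CellTiter-Glo luminescence; curves were classified by r2, response magnitude and activity.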
IL-1B inflam inh: inflammasome signaling inhibition, IL-1 beta readout | THP-1 LPS/ATP IL-1B secretion, AlphaLISA, 16 h; active compounds read low | activity change, % at 57.5 µM | actives 4.7% (n = 360,000); in the data active means activity change below about -50%; inconclusive means mostly about -30% to -49%
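Secreted IL-1B measured by AlphaLISA bead assay after 16 h compound exposure of THP-1 cells; compounds (final up to 57.5 uM) added 1 h before LPS (250 ng/mL) and ATP (1.25 mM) stimulation; lower signal means less secretion.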
HT1080 IDH1KD tx: toxicity to HT-1080 IDH1 knockdown cells (counter line). Potency, µM (top dose mostly 46.1 µM), actives largely listed as cytotoxic. HT-1080 IDH1 knockdown viability, ATP luminescence, 48 h. actives 2% (n = 360,000). AID 686971
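% activity derives from luminescence (CellTiter-Glo), normalised to DMSO and no-cell wells. HT-1080-IDH1KD cells, 750/well, had 48 h compound exposure at 37 °C.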
DT40 TDP1 no CPT: qHTS for Inhibitors of human tyrosyl-DNA phosphodiesterase 1 (TDP1): qHTS in cells in absence of CPT. DT40 Tdp1-/- hTDP1 cells, no CPT, ATP luminescence, 48 h. Potency, µM (highest dose often 46.2 µM), usual class: inhibitors. actives 15% (n = 420,000); further: nearly all actives have a fitted effect of over 55% in size
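Camptothecin absent (DMSO only). Human TDP1-complemented DT40 knockout cells, 400 cells/well, 37 °C for minimum 48 hr; ATP measured via CellTiter-Glo, 30 min dark incubation, luminescence.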
A number is an active result; 0 = inactive; ? = inconclusive; - = not tested or not shown; ! = not active in a repeat; [ ] = another dose, or the depositor's remark. Unless noted, the call rests on the fitted dose curve; in most records, active means well fitted curve in the direction sought with a large enough effect; inconclusive means small, poorly fitted or top-dose-only effect, or another doubt; inactive means no such curve, though single readings can be large; an effect the other way counts as inactive or inconclusive.

SMILES | TDP1 cell CPT | HT1080-NT tox | IL-1B inflam inh | HT1080 IDH1KD tx | DT40 TDP1 no CPT
Cc1ccc(-c2[nH]c3ccccc3c2SCCNC(=O)c2ccc(S(=O)(=O)N(C)C)cc2)cc1 | 5.8µM | - | - | - | 5.8µM
CC(C)(C)OC(=O)N1CC2(CCCCC2)CC1Cc1ccc(C(F)(F)F)cc1 (stereo unspecified) | 0 | 0 | 0 | 0 | 0
C[C@@H]1CN([C@@H](C)CO)C(=O)c2cc(Br)cnc2O[C@H]1CN(C)C(=O)CCN1CCCCC1 | 0 | 0 | 0 | 0 | 0
O=C(Nc1ccccc1)N1CCC2(CC1)CCN(C(=O)c1csnn1)CC2 | 0 | - | - | - | 0
CCc1cc2ccc(C)cc2nc1SCC(=O)c1ccc(NC(C)=O)cc1 | 0 | ? | -61 | 0 | 0
CC(=O)CSc1cc(-c2ccccc2)nc2ncnn12 | 0 | 0 | ? | 0 | ?
CCOc1ccc(/C=N/NC(=O)C(=O)N2CCCCCC2)c2ccccc12 | ? | 0 | ? | 0 | 0
C[C@]12CCC(=O)C=C1CC[C@@H]1[C@@H]2[C@@H](O)C[C@@]2(C)[C@H]1CC[C@]2(O)C(=O)COC(=O)CCC(=O)O | ? | ? | ? | 0 | 8.4µM!
CC(C)CCN(C(=O)Cc1ccc(Cl)c(Cl)c1)c1c(N)n(Cc2ccccc2)c(=O)[nH]c1=O | ? | ? | ? | 0 | 26µM
c1ccc(CN=C2NN=C(c3ccccc3)CS2)cc1 | ? | 0 | -67 | 0 | ?
CCc1ccc(OCC(=O)NC(NC(=S)Nc2ccccc2)C(Cl)(Cl)Cl)cc1 (stereo unspecified) | ? | 16.4µM | ? | 16.4µM | ?
O=C(Nc1ccc(S(=O)(=O)N2CCOCC2)cc1)c1cc([N+](=O)[O-])ccc1Cl | 16µM | ? | 0 | ? | ?
O=C(C[n+]1ccccc1Cl)c1ccc(O)c(O)c1 | 0 | - | - | - | 0
CCc1ccccc1N(C(=O)c1snc(C(N)=O)c1N)C(C(=O)NCC1CCCO1)c1ccc(N(C)C)cc1 (stereo unspecified) | ? | 0 | 0 | 0 | ?
CCc1noc(C)c1C(=O)N1CCN(c2ccc([N+](=O)[O-])cc2)CC1 | ? | 0 | 0 | 0 | ?
Cc1ccc2oc(C(Cl)(Cl)Cl)cc(=O)c2c1 | 4.6µM | 10µM | -100 | ? | 5.8µM
COC(=O)c1c(SCC(=O)Nc2cc(C)cc(C)c2)[nH]c2ccccc2c1=O | 23µM | - | - | - | ?
COP(=O)(OC)c1nc(-c2ccc(C)cc2)oc1N1CCCCC1 | ? | 0 | ? | 0 | 15µM
COc1ccc(OC)c(C(=O)/C=C/c2cccnc2)c1 | ? | 20.6µM | -98.4 | ? | 11.6µM
COCC#Cc1ccc2c(c1)O[C@@H](CN(C)C(=O)Nc1ccc(OC)cc1)[C@H](C)CN([C@H](C)CO)S2(=O)=O | 0 | 0 | 0 | 0 | 0
Cc1cc(O)ccc1N/C=C/c1onc(C)c1[N+](=O)[O-] | 0 | 16.4µM | ? | ? | 0
CC(C)(CNC(=O)c1cccc(F)c1)CNC(=O)c1cccc(F)c1 | ? | 0 | 0 | 0 | 18µM
CC(=O)S[C@@H]1CC2=CC(=O)CC[C@]2(C)[C@H]2CC[C@@]3(C)[C@@H](CC[C@@]34CCC(=O)O4)[C@H]12 | 7.3µM | ? | -56 | ? | 5.8µM
COc1ccccc1Oc1nc(-c2ccccc2)cc(C)c1S(C)(=O)=O | ? | ? | 0 | ? | 18.4µM
Cc1sc2c(c1C)c(=O)n(-c1ccc(Cl)cc1)c(=O)n2Cc1cc(=O)n2cc(Br)ccc2n1 | 0 | - | - | - | 0
SMILES | TDP1 cell CPT | HT1080-NT tox | IL-1B inflam inh | HT1080 IDH1KD tx | DT40 TDP1 no CPT
CC1(c2nc3ccccc3cc2C#N)OCCO1 | 0 | 0 | 0 | 0 | ?
CCCCNC(=S)N1CCn2cccc2C1c1ccc(F)cc1 (stereo unspecified) | 16µM | ? | -86 | ? | ?
Cc1cc(C)nc(SCc2ccc(C(=O)N/N=C/c3cccc(O)c3O)cc2)n1 | 5.17µM | ? | 0 | 2.31µM | 5.8µM
COc1ccc(-n2c(=O)c(-c3ccccc3)nc3cncnc32)cc1 | 0 | - | - | - | 0
CC1=NN2C(=N)/C(=C\c3cc(C)n(Cc4ccccc4)c3C)C(=O)N=C2S1 | 0 | 0 | 0 | 0 | 26µM
Oc1ccc(Br)cc1CNc1cccc2cccnc12 | ? | ? | 0 | ? | 25.9µM
COC(=O)c1cc(S(=O)(=O)NCc2cc(OC)c(OC)c(OC)c2)cn1C | 0 | 0 | 0 | 0 | 0
COC(=O)c1ccccc1NC(=O)c1cc(CN2CCCC2)on1 | 0 | - | - | - | 0
CC1(C(=O)NS(=O)(=O)C2CC2)CCN(C(=O)c2cc3ccccc3s2)C1 (stereo unspecified) | 0 | 0 | 0 | 0 | 0
O=C(c1ccc(Cn2ccc([N+](=O)[O-])n2)cc1)N1CCN(Cc2ccccc2)CC1 | 0 | 0 | 0 | 0 | ?
COC(=O)N1C(=O)[C@@](c2ccccc2)(C2CCCC2)N1C(=O)OC | 15µM | ? | -106 | 0 | 16µM
O=C1CC(c2cccc(Cl)c2)CC(O)=C1C=NCCCO (stereo unspecified) | 0 | 0 | 0 | 0 | 0
O=C(COc1ccccc1)N1CCN(c2ccc([N+](=O)[O-])c(N3CCCCC3)c2)CC1 | ? | 0 | -53 | 0 | ?
COc1cccc(N(C(=O)CNC(=O)c2ccco2)C(C(=O)NC2CCCCC2)c2ccncc2)c1 (stereo unspecified) | 0 | 0 | 0 | 0 | 0
CCc1ccccc1N=C1S/C(=C/c2ccccc2OCC(=O)N2CCOCC2)C(=O)N1C | ? | ? | -71.7 | ? | ?
C=CC[C@]12C=C(OC)C(=O)C(OC)=C1O[C@@H](c1ccc3c(c1)OCO3)[C@H]2C | 0 | 0 | 0 | 0 | 0
O=C(Nc1cccc([N+](=O)[O-])c1)Nc1cccs1 | 23µM | 0 | ? | 0 | ?
Cc1ccc2sc(N3CCN(C(=O)CCS(=O)(=O)c4ccc(F)cc4)CC3)nc2c1C | 4.11µM | - | - | - | 2.59µM
Cc1ccc2[nH]c3c(=O)n(CC(=O)N(C)c4cc(Cl)ccc4C)ncc3c2c1 | 18µM | - | - | - | 15µM
CN(C)S(=O)(=O)c1cccc(NC(=O)c2cncc(Br)c2)c1 | ? | 0 | 0 | 0 | ?
Oc1ccc(Nc2nc(-c3ccccc3)nc3ccccc23)cc1 | ? | ? | -93.7 | ? | ?
Cc1cc(C)n(CCNC(=O)[C@H]2O[C@@H](n3ccc(N)nc3=O)[C@H](O)[C@@H]2O)n1 | 0 | 0 | 0 | 0 | 0
CN(C)[C@H]1CCN([C@@H]2CS(=O)(=O)N[C@H]2COCc2ccccc2)C1 | 0 | 0 | 0 | 0 | 0
CCc1ccccc1NC(=O)CNC(=O)c1cc(C2CC2)nc2c1cnn2C(C)C | ? | 0 | 0 | 0 | ?
O=C(N/N=C/c1ccc(Cl)cc1Cl)c1ccncc1 | 0 | 0 | 0 | 0 | 0
CC(C)[C@H](NC(=O)[C@H](Cc1ccccc1)n1c(=O)[nH]c2ccccc2c1=O)C(=O)N1CCC[C@@H]1C(=O)O | 0 | 0 | 0 | 0 | 0
Cc1ccc(C(=O)NNc2ncnc3c2cnn3C)cc1 | 0 | 0 | 0 | 0 | 0
Cc1ccc(C(=O)NC(=S)NNC(=O)c2ccccc2[N+](=O)[O-])cc1 | 21µM | 0 | 0 | 0 | ?
Cc1cc(NC(=O)CCC(=O)N(CC(=O)NC2CCCC2)c2ccc(C(C)C)cc2)no1 | ? | 0 | 0 | 0 | ?
C=CCn1c(SCc2ccc(C(=O)Nc3nccs3)cc2)nnc1-c1ccc(C)c(Cl)c1 | ? | 0 | -52.2 | ? | 23.1µM

Screens as filed in PubChem BioAssay.
